# Assay results as given in PubChem BioAssay (Tox21).
# Values joined by “and” are separate entries in the source; they are usually repeats but may differ in a detail not shown here. Identical values can stand only once. Results filed as inconclusive are left out. Entries that show only a call come without a potency. More than one record can exist for a structure, and the calls need not agree. Active and inactive are the calls of the source. Unless noted, the call rests on the fitted dose curve; in most records, active means well fitted curve in the direction sought with a large enough effect in the repeat runs; inconclusive means weak or mixed curves; inactive means no such curve, though single readings can be large; an effect the other way counts as inactive or inconclusive.
# Key:
# [1] = target: Androgen receptor (Homo sapiens) (UniProt P10275); assay: qHTS assay to identify small molecule antagonists of the androgen receptor (AR) signaling pathway using the MDA cell line in the presence of 0.5 nM R1881 (AID 1259243); further: nearly all actives have a fitted effect of over 50% in size; further: potency means the concentration at half of the fitted maximal effect
# Androgen receptor (Homo sapiens), sequence (P10275 whole entry, looked up): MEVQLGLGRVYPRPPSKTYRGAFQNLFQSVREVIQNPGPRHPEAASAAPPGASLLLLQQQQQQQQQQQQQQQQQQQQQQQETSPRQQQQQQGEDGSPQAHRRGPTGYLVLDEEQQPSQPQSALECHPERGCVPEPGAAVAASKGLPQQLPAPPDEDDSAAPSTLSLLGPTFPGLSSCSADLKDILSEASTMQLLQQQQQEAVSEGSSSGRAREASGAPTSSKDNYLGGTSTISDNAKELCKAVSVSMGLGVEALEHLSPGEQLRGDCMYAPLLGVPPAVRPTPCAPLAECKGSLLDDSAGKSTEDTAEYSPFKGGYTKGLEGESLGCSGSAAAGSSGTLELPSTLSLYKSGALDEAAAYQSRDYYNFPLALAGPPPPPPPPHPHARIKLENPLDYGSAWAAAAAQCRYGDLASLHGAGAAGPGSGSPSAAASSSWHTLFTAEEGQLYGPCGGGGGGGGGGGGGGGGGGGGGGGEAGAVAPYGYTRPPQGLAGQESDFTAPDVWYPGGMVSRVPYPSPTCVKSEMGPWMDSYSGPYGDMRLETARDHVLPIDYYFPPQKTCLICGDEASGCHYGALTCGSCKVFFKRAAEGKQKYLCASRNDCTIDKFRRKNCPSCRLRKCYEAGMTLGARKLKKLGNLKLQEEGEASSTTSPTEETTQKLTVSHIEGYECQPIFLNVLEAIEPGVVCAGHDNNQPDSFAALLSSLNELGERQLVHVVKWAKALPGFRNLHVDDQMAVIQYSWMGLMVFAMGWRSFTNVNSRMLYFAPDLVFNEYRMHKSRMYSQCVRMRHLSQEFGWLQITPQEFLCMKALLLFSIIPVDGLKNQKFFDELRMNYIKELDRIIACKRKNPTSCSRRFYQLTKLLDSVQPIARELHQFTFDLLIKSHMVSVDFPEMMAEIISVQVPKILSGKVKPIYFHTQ
# In short: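 MDA-kb2, MMTV-luc (AR/GR elements); 3,000 cells/well; cpd + 0.5 nM R1881 final; 16 hr 37C, 0% CO2; ONE-Glo 30 min RT; luminescence.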
# [2] = qHTS assay to identify small molecule HDAC inhibitors (AID 1259364);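 further: wild-type HCT-116 cells with endogenous class I/II HDAC activity; top concentration of the series differs between compounds; nearly all actives have a fitted effect of over 45% in size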
# In short: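 HCT-116 (wild type), 1,500 cells/well, overnight; compound 2 hr 37C 5% CO2; HDAC-Glo I/II reagent 30 min RT; luminescence readout.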
# [3] = qHTS assay to identify small molecule HDAC inhibitors - cell viability counter screen (AID 1259365); further: nearly all actives have a fitted effect of over 50% in size; further: potency means the concentration at half of the fitted maximal effect; on activity change, negative = cytotoxicity: series mostly up to about 92 µM
# In short: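 Following a 2hr exposure of overnight-plated wild-type HCT-116 cells to DMSO-delivered compounds, CellTiter-Glo was added and luminescence recorded after 30min at room temperature.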
# [4] = qHTS assay to identify small molecule agonists of the sonic hedgehog signaling (Shh) pathway (AID 1259368; calls by dose curve;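 further: NIH/3T3-derived 3T3Gli1-Luc cells carrying a stable Gli1-driven firefly luciferase reporter; series mostly up to about 92 µM; nearly all actives have a fitted effect of over 15% in size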)
# In short: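 Read-out: firefly luciferase luminescence from a Gli1 response element reporter stably integrated in NIH/3T3-derived 3T3Gli1-Luc cells, measured 30 min at room temperature after reagent addition. Compound exposure lasted 24 hr at 37 C, 5% CO2.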
# [5] = qHTS assay to identify small molecule antagonists of the sonic hedgehog signaling (Shh) pathway (AID 1259369; calls by dose curve; further: nearly all actives have a fitted effect of over 45% in size; further: potency means the concentration at half of the fitted maximal effect)
# In short: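 Luminescence readout: firefly Luc under Gli1 response element in 3T3Gli1-Luc cells (NIH/3T3 clone). Antagonist mode, stimulation by conditioned medium; compound exposure 24hr at 37 C, 5% CO2.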
# [6] = target: Estrogen receptor (Homo sapiens) (UniProt P03372); assay: qHTS assay to identify small molecule antagonists of the estrogen receptor alpha (ER-alpha) signaling pathway using the BG1 cell line in the presence of 0.1 nM 17-beta-estradiol (AID 1259244); further: nearly all actives have a fitted effect of over 50% in size; further: potency means the concentration at half of the fitted maximal effect
# Estrogen receptor (Homo sapiens), sequence (P03372 whole entry, looked up): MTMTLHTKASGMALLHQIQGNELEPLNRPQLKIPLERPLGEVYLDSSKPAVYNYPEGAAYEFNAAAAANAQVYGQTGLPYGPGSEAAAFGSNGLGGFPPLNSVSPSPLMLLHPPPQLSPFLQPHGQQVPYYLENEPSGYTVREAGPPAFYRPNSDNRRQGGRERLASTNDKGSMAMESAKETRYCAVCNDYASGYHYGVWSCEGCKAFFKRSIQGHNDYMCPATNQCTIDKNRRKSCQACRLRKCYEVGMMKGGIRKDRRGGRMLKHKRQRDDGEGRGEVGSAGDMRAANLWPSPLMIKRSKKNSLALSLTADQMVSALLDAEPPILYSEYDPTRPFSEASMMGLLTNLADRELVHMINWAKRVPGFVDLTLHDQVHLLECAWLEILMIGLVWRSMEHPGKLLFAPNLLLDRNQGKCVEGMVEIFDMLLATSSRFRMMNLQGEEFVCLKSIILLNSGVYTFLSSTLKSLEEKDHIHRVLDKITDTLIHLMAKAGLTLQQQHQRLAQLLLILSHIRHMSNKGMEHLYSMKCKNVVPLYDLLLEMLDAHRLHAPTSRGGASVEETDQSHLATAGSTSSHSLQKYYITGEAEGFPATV
# In short: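 Luminescence after ONE-Glo (30 min, room temperature) measured ERE-luciferase activity in VM7Luc4E2 cells treated 22 h with compound and 0.1 nM final 17beta-estradiol as stimulator.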
# [7] = qHTS assay to identify small molecule phospholipidosis (PLD) inducers (AID 1259344; active means well fitted curve in the direction sought with a large enough effect; an effect the other way counts as inactive or inconclusive)
# In short: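 Cells (HepG2, 900 per well) attach for 4 h, receive LipidTOX Red and compound together, incubate 24 h at 37 C, are fixed 30 min with paraformaldehyde/Hoechst, then imaged at one site per well.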
# [8] = qHTS assay to identify small molecule agonists of the sonic hedgehog signaling (Shh) pathway - cell viability counter screen (AID 1259366); further: nearly all actives have a fitted effect of over 50% in size; further: potency means the concentration at half of the fitted maximal effect
# In short: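 After a 4hr attachment at 37C, NIH/3T3 cells bearing an integrated Gli1-driven luciferase reporter were dosed with compounds. Treatment lasted 24hr, with the final hour including CellTiter-Fluor for a fluorescence viability measurement.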
# [9] = target: Estrogen receptor beta (Homo sapiens) (UniProt Q92731); assay: qHTS assay to identify small molecule agonists of the estrogen receptor beta (ER-beta) signaling pathway (AID 1259377; active means well fitted activation curve with a large enough effect in the signal ratio in the repeat runs, not every such curve was filed as active; the % refers to the signal ratio)
# Estrogen receptor beta (Homo sapiens), sequence (Q92731 whole entry, looked up): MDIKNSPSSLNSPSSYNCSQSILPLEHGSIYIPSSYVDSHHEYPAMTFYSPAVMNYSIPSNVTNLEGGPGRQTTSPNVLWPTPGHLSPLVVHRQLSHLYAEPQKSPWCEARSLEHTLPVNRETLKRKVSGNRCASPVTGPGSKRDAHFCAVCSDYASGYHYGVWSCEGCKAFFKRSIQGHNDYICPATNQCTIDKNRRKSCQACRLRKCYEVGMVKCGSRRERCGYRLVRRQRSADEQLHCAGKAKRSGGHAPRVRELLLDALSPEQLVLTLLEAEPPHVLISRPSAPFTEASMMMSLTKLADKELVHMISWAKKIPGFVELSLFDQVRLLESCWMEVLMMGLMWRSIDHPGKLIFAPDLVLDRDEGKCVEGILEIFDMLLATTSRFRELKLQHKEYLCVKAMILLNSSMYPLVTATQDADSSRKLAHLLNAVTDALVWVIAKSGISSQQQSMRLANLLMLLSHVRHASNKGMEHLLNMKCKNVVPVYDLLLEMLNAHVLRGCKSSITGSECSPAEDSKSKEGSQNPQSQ
# In short: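 In HEK293T cells bearing a UAS-beta-lactamase reporter under ER-beta control, DMSO-delivered compounds were incubated for 16 hr at 37C. Activity was detected as fluorescence 2 hours after LiveBLAzer B/G FRET substrate addition.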
# [10] = qHTS assay to identify small molecule antagonists of the sonic hedgehog signaling (Shh) pathway - cell viability counter screen (AID 1259367); further: nearly all actives have a fitted effect of over 55% in size; further: potency means the concentration at half of the fitted maximal effect
# In short: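 Cytotoxicity was assessed in parallel with Shh reporter activity by measuring live-cell protease fluorescence (CellTiter-Fluor) in NIH/3T3 cells stably carrying Gli1-Luc, treated with compound under conditioned medium stimulation for 23 hr plus 1 hr reagent incubation.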
compound,measurement,setting,value
CCCCCCCCCCCCN(CCO)CCO,Potency,[1],48.4 µM (active)
same,Potency,[2],inactive
same,Potency,[3],inactive
same,Potency,[4],inactive
same,Potency,[5],21.6 µM (active)
O=C(Nc1ccc(Cl)cc1)Nc1ccc(Cl)c(C(F)(F)F)c1,Potency,[6],9.44 µM (active)
same,Potency,[7],inactive
same,Potency,[2],inactive
same,Potency,[3],inactive
same,Potency,[8],inactive
same,Potency,[4],inactive
same,Potency,[5],7.5 µM (active)
same,Potency,[9],inactive
Clc1nc2ccccc2s1,Potency,[6],inactive
same,Potency,[2],inactive
same,Potency,[3],inactive
same,Potency,[8],inactive
same,Potency,[10],inactive
same,Potency,[4],inactive
same,Potency,[5],inactive
Cc1c(C(=O)O)cccc1[N+](=O)[O-],Potency,[1],inactive
same,Potency,[2],inactive
same,Potency,[3],inactive
same,Potency,[4],inactive
same,Potency,[5],19.6 µM (active)
S=P(N1CC1)(N1CC1)N1CC1,Potency,[6],inactive
same,Potency,[7],inactive
same,Potency,[2],inactive
same,Potency,[3],inactive
same,Potency,[10],57.4 µM (active)
same,Potency,[4],inactive
same,Potency,[5],22.9 µM (active)
CNC(=O)c1cc(Oc2ccc(NC(=O)Nc3ccc(Cl)c(C(F)(F)F)c3)cc2)ccn1,Potency,[6],26.6 µM (active)
same,Potency,[7],inactive
same,Potency,[2],inactive
same,Potency,[3],inactive
same,Potency,[4],inactive
same,Potency,[5],26.6 µM (active)
CCN(CC)CCOc1ccc(C(O)(Cc2ccc(Cl)cc2)c2ccc(C)cc2)cc1 (stereo not drawn),Potency,[6],inactive
same,Potency,[7],inactive
same,Potency,[2],inactive
same,Potency,[3],inactive
same,Potency,[4],inactive
same,Potency,[5],5.96 µM (active)
same,Potency,[9],inactive
CC(C(O)c1ccccc1)N(C)CCOC(c1ccccc1)c1ccccc1 (stereo not drawn),Potency,[6],inactive
same,Potency,[7],inactive
same,Potency,[2],inactive
same,Potency,[3],inactive
same,Potency,[4],inactive
same,Potency,[5],21.1 µM (active)
same,Potency,[9],inactive
C=C(c1ccc(C(=O)O)cc1)c1cc2c(cc1C)C(C)(C)CCC2(C)C,Potency,[6],12.2 µM (active)
same,Potency,[7],inactive
same,Potency,[2],inactive
same,Potency,[3],inactive
same,Potency,[8],inactive
same,Potency,[10],inactive
same,Potency,[4],inactive
same,Potency,[5],inactive
CCN(CC)CCNc1ccc(CO)c2sc3ccccc3c(=O)c12,Potency,[6],inactive
same,Potency,[7],inactive
same,Potency,[2],inactive
same,Potency,[3],inactive
same,Potency,[4],inactive
same,Potency,[5],13.3 µM (active)
CCN(CC)CCOC(=O)C1(C2CCCCC2)CCCCC1,Potency,[6],inactive
same,Potency,[7],inactive
same,Potency,[2],inactive
same,Potency,[3],inactive
same,Potency,[4],inactive
same,Potency,[9],inactive
CCCOc1sc(C(=O)N2CCC(c3cc(CN)ccc3F)CC2)c(C)c1Br,Potency,[1],39.7 µM (active)
same,Potency,[3],62.8 µM (active)
same,Potency,[8],22.3 µM (active)
same,Potency,[10],25 µM (active)
same,Potency,[4],inactive
same,Potency,[5],inactive
C1CC(COCC2CO2)CCC1COCC1CO1 (stereo not drawn),Potency,[6],inactive
same,Potency,[2],inactive
same,Potency,[3],inactive
same,Potency,[8],inactive
same,Potency,[10],inactive
same,Potency,[4],inactive
same,Potency,[5],inactive
COc1cc(C(=O)NS(=O)(=O)c2ccccc2C)ccc1Cc1cn(C)c2ccc(NC(=O)OC3CCCC3)cc12,Potency,[6],inactive
same,Potency,[7],inactive
same,Potency,[2],inactive
same,Potency,[3],inactive
same,Potency,[8],inactive
same,Potency,[10],inactive
same,Potency,[4],inactive
same,Potency,[5],inactive
same,Potency,[9],inactive
CSc1ccc2c(c1)N(CCC1CCCCN1C)c1ccccc1S2 (stereo not drawn),Potency,[6],54.3 µM (active) and inactive
same,Potency,[7],inactive
same,Potency,[2],inactive
same,Potency,[3],inactive
same,Potency,[8],15.3 µM (active) and 29.8 µM (active)
same,Potency,[10],21.6 µM (active) and 29.8 µM (active)
same,Potency,[4],inactive
same,Potency,[5],5.43 µM (active) and 11.9 µM (active)
NC1(c2ccc(-c3nc4ccn5c(=O)[nH]nc5c4cc3-c3ccccc3)cc2)CCC1,Potency,[6],inactive
same,Potency,[7],inactive
same,Potency,[2],inactive
same,Potency,[3],inactive
same,Potency,[8],13.3 µM (active)
same,Potency,[4],inactive
same,Potency,[5],0.0944 µM (active)
same,Potency,[9],inactive
OCCN1CN(CCO)CN(CCO)C1,Potency,[6],inactive
same,Potency,[2],inactive
same,Potency,[3],inactive
same,Potency,[8],inactive
same,Potency,[10],inactive
same,Potency,[4],inactive
O[C@@H](c1cc(C(F)(F)F)nc2c(C(F)(F)F)cccc12)[C@H]1CCCCN1,Potency,[6],inactive
same,Potency,[7],inactive
same,Potency,[2],inactive
same,Potency,[3],inactive
same,Potency,[8],29.8 µM (active)
same,Potency,[10],29.8 µM (active)
same,Potency,[4],inactive
same,Potency,[5],23.7 µM (active)
same,Potency,[9],inactive
CC(CN(C)C)CN1c2ccccc2CCc2ccccc21 (stereo not drawn),Potency,[6],inactive
same,Potency,[2],inactive
same,Potency,[3],inactive
same,Potency,[8],inactive
same,Potency,[10],inactive
same,Potency,[4],inactive
same,Potency,[5],2.37 µM (active)
C[C@@]12C(=O)OC(=O)[C@]1(C)C1CCC2O1,Potency,[6],6.68 µM (active)
same,Potency,[7],inactive
same,Potency,[2],inactive
same,Potency,[8],1.5 µM (active)
same,Potency,[10],3.76 µM (active)
same,Potency,[4],inactive
same,Potency,[5],1.68 µM (active)
CC(COC(=O)c1ccccc1)OC(=O)c1ccccc1 (stereo not drawn),Potency,[6],inactive
same,Potency,[2],inactive
same,Potency,[3],inactive
same,Potency,[8],inactive
same,Potency,[10],inactive
same,Potency,[4],inactive
CCOC(/C=C(\C)CCC=C(C)C)OCC,Potency,[6],inactive
same,Potency,[2],inactive
same,Potency,[3],inactive
same,Potency,[8],inactive
same,Potency,[10],inactive
same,Potency,[4],inactive
Cc1cc2c(C(C)C)c(O)c(O)c(C=O)c2c(O)c1-c1c(C)cc2c(C(C)C)c(O)c(O)c(C=O)c2c1O,Potency,[6],inactive
same,Potency,[7],inactive
same,Potency,[2],inactive
same,Potency,[3],inactive
same,Potency,[4],inactive
CCCCCCCCCCCCCC[n+]1ccccc1,Potency,[6],2.17 µM (active)
same,Potency,[2],inactive
same,Potency,[3],inactive
same,Potency,[8],61.1 µM (active)
same,Potency,[10],61.1 µM (active)
same,Potency,[4],inactive
same,Potency,[5],0.0049 µM (active)
CN1CN(C)CN(C)C1,Potency,[6],inactive
same,Potency,[2],inactive
same,Potency,[3],inactive
same,Potency,[8],inactive
same,Potency,[10],inactive
same,Potency,[4],inactive
same,Potency,[5],inactive
same,Potency,[9],inactive
CCC(=O)CC(C)CC (stereo not drawn),"activity change, negative = inhibition",[6],2.34% [at 0.349 µM] (inactive)
same,"activity change, negative = inhibition",[2],2.62% [at 0.349 µM] (inactive)
same,"activity change, negative = cytotoxicity",[3],3.99% [at 0.349 µM] (inactive)
same,"viability change, negative = cytotoxic",[8],4% [at 0.349 µM] (inactive)
same,"viability change, negative = cytotoxic",[10],2.54% [at 0.349 µM] (inactive)
same,activity change,[4],"-0.87% [at 0.349 µM, stronger effect = higher value] (inactive)"
same,"activity change, negative = inhibition",[5],19.5% [at 0.349 µM] (inactive)
CS(C)(=O)=O,Potency,[6],inactive
same,Potency,[2],inactive
same,Potency,[3],inactive
same,Potency,[8],inactive
same,Potency,[10],inactive
same,Potency,[4],inactive
same,Potency,[5],inactive
same,Potency,[9],inactive
CCCCCCCCCCCCCCCC,Potency,[6],inactive
same,Potency,[2],inactive
same,Potency,[3],inactive
same,Potency,[8],inactive
same,Potency,[10],inactive
same,Potency,[4],inactive
same,Potency,[5],inactive
